LmPK inhibitor = qHTS Assay for Inhibitors of Leishmania Mexicana Pyruvate Kinase (LmPK) | purified LmPK, Kinase-Glo ATP luminescence, 1 h | Potency, µM (doses to about 57.5 µM), inactives show at the highest dose activity change, negative = inhibition, usual class: inhibitors | 290,000 compounds, 0.37% hits | AID 1721, 2009
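Screened at intermediate enzyme activity to detect both inhibitors and activators: LmPK at 0.1 nM, with a 0.5 nM enzyme column as activation reference. PEP 0.5 mM, ADP 0.1 mM; ATP detected by luminescence after 1 h.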
Tb PYK inh = qHTS of Trypanosoma Brucei Inhibitors. pyruvate kinase (Trypanosoma brucei), Q57TT1. TbPYK enzyme, Kinase-Glo Plus ATP luminescence, 45 min. Potency, µM (titrated, usually from 76.8 µM), for the others: top-dose activity, negative = inhibition, actives largely listed as inhibitors. 410,000 compounds, 0.12% hits. AID 624173, 2012; also: nearly all actives have a fitted effect of over 50% in size
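Glycolytic pyruvate kinase of T. brucei was incubated with substrate, test compound and 130 uM ADP for 45 minutes at room temperature. Luminescent Kinase-Glo Plus signal was measured after 10 minutes.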
RE007 growth inh = qHTS Assay for Inhibitors of the HIV-1 protein Vpr; Potency, µM (series often up to 92.2 µM), inactives show at the highest dose activity change, negative = less growth, hits mostly inhibitors; S. pombe RE007 Vpr strain, BacTiter-Glo ATP luminescence, 24 h; 360,000 compounds, 0.21% hits; active = well fitted falling curve with a large enough effect; inconclusive = small, poorly fitted or top-dose-only effect; inactive = no such curve, though single readings can be large or run the other way; also: nearly all actives have a fitted effect of over 50% in size
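Fission yeast strain RE007, carrying one chromosomally integrated HIV-1 vpr copy, was seeded at OD 0.01 in PMG+AL medium with 23 nL pinned compound. After 24 h at 30 °C and 99% humidity, viability was read by BacTiter-Glo luminescence.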
Sm TGR inh = qHTS Assay for the Inhibitors of Schistosoma Mansoni Peroxiredoxins; purified TGR, DTNB reduction, TNB absorbance 405 nm; Potency, µM (series often up to 114 µM), without a hit: at the top dose activity change, negative = inhibition, hits mostly inhibitors; 360,000 compounds, 3% hits; also: nearly all actives have a fitted effect of over 60% in size
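TGR 20 nM + NADPH 100 uM (dispensed conc.), cpd preinc 15 min RT; start with NADPH (500 uM addition) then DTNB (15 mM addition). Kinetic TNB absorbance, 405 nm filter. Four-parameter Hill fit across titration.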
Giardia FBPA inh = qHTS Assay for Inhibitors of Fructose-1,6-bisphosphate Aldolase from Giardia Lamblia | purified Giardia FBPA | A8B2U2 | 290,000 compounds, 0.71% hits | AID 2451, 2010 | Potency, µM (top dose mostly 59.6 µM), inactives show at the highest dose activity, negative = inhibition, most hits filed as inhibitors; also: nearly all actives have a fitted effect of over 55% in size
Target sequence (A8B2U2 whole entry, looked up): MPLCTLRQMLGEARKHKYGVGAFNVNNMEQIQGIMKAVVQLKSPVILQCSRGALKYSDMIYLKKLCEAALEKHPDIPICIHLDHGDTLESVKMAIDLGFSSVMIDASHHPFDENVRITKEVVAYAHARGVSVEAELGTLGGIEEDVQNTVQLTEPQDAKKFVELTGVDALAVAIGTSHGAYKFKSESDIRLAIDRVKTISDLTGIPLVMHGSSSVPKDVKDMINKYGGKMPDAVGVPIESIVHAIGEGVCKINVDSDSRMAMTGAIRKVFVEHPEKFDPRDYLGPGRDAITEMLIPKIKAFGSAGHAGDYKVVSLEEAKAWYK
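Giardia FBPA (40 nM reagent) was preincubated 10 min at RT with compound (up to 57.5 uM final), then substrate plus GAPDH/TPI/NAD/arsenate coupling system with diaphorase/resazurin was added; resorufin fluorescence (525/598 nm) was read after 20 min.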
Numbers without * were called inactive. Rows were chosen to be rich in hits. Some 3.3% of all compounds tested hit in one or more screens of this group. Unless noted, calls follow the shape of the dose curve; as a rule, active = well fitted curve in the direction sought with a large enough effect; inconclusive = small, poorly fitted or top-dose-only effect, or another doubt; inactive = no such curve, though single readings can be large; an effect the other way counts as inactive or inconclusive. % is scaled to controls: 0 for no effect and ±100 for the full control effect; potency is read from the fitted curve at half-maximal effect.

How did CCCn1nnc(NC(=O)/C=C/c2ccccc2)n1 do in these assays?
LmPK inhibitor: 0.5%; Tb PYK inh: -6.4%; RE007 growth inh: -11.2%; Sm TGR inh: 3.1%; Giardia FBPA inh: -3.1%

Results for CC[n+]1c(/C=C/c2ccc(N(C)C)cc2)ccc2ccccc21 ?
LmPK inhibitor: inconclusive; Tb PYK inh: inconclusive; RE007 growth inh: 12.6µM*; Sm TGR inh: inconclusive; Giardia FBPA inh: -5.2%

Results for CCCCC[C@H]1CCCCC[C@@H](O)C[C@@H](O)[C@@H](O)/C=C/C(=O)O1 ?
Tb PYK inh: -1.9%; RE007 growth inh: 5.3%

How did Cc1cccc2cc(CN(CCN3CCCC3)C(=O)NC3CCCCC3)c(=O)[nH]c12 do in these assays?
LmPK inhibitor: 0.0%; Tb PYK inh: 2.2%; RE007 growth inh: 1.8%; Sm TGR inh: -9.5%; Giardia FBPA inh: -7.2%

What do the screens show for `CCc1nnnn1-c1ccc([N+](=O)[O-])cc1C`?
LmPK inhibitor: 0.6%; Tb PYK inh: -1.8%; RE007 growth inh: 5.9%; Giardia FBPA inh: 3.1%

Results for CCOC(=O)C(=O)NCC(c1ccco1)S(=O)(=O)c1cccs1 (configuration not stated) ?
Tb PYK inh: -0.7%; RE007 growth inh: 4.0%; Sm TGR inh: 2.51µM*

How did Clc1nnc(N/N=C/c2ccccc2)c2ccccc12 do in these assays?
LmPK inhibitor: -21.8%; Tb PYK inh: -6.7%; RE007 growth inh: inconclusive; Sm TGR inh: 0.0%; Giardia FBPA inh: -13.7%

Results for O=C(c1ccco1)[C@@H]1[C@@H]2C(=O)N(c3ccc(F)cc3)C(=O)[C@@H]2C2c3ccccc3C=CN21 (some centres not stated) ?
LmPK inhibitor: 5.4%; Sm TGR inh: 22.4µM*; Giardia FBPA inh: inconclusive

What do the screens show for `CN1CCC2(CC1)CCN(C(=O)c1cc(C(F)(F)F)cc(C(F)(F)F)c1)CC2`?
Tb PYK inh: 6.1%; Giardia FBPA inh: 2.9%

Results for CCCCN1C(=N)N([C@@H](C)CN2CCC[C@H]2CN2C(N)=NC[C@H]2CC(C)C)C[C@H]1[C@H](C)CC ?
Tb PYK inh: -6.1%; RE007 growth inh: -17.6%

Results for Cn1cc(C(=O)CCl)c2ccccc21 ?
LmPK inhibitor: -7.0%; Tb PYK inh: -7.4%; RE007 growth inh: 2.7%; Sm TGR inh: 3.55µM*; Giardia FBPA inh: -8.1%

Results for COCCCNC(=O)/C(C#N)=C/c1c(N2CCN(c3ccccc3)CC2)nc2c(C)cccn2c1=O ?
LmPK inhibitor: 0.6%; Tb PYK inh: -17.1%; RE007 growth inh: -17.6%; Sm TGR inh: 35.5µM*; Giardia FBPA inh: -26.1%

What do the screens show for `O=C(O)/C=C/S(=O)(=O)c1ccc2ccccc2c1`?
LmPK inhibitor: -0.1%; Tb PYK inh: -2.3%; RE007 growth inh: -8.7%; Sm TGR inh: 0.891µM*; Giardia FBPA inh: 7.4%

How did Cc1cc(S(=O)(=O)NCC(c2ccco2)S(=O)(=O)c2cccs2)ccc1F (configuration not stated) do in these assays?
Tb PYK inh: 3.1%; Sm TGR inh: inconclusive

What do the screens show for `Oc1ccc(Cl)cc1C=Nc1ccc(Br)cc1`?
LmPK inhibitor: -9.5%; Tb PYK inh: -0.4%; RE007 growth inh: -8.8%; Sm TGR inh: -22.1%; Giardia FBPA inh: 2.9%

Results for CNc1ccc(Br)cc(C(=O)/C=C/c2ccc(OC)cc2)c1=O ?
LmPK inhibitor: 1.4%; Tb PYK inh: -14.7%; RE007 growth inh: -7.0%; Sm TGR inh: 11.2µM*; Giardia FBPA inh: inconclusive

What do the screens show for `O=C(COc1ccc2c(c1)OCO2)Nc1nccs1`?
LmPK inhibitor: 14.1µM*; Tb PYK inh: inconclusive; RE007 growth inh: 0.8%; Sm TGR inh: -8.1%; Giardia FBPA inh: -1.4%

How did CCN(CC)CC(=O)Nc1sc(C)cc1C(=O)c1ccccc1 do in these assays?
LmPK inhibitor: -1.3%; Tb PYK inh: -0.6%; RE007 growth inh: -9.0%; Sm TGR inh: -12.2%; Giardia FBPA inh: 9.4%

How did CC(=O)Nc1ccc(N(C)C)cc1[N+](=O)[O-] do in these assays?
LmPK inhibitor: -5.9%; Tb PYK inh: -4.1%; RE007 growth inh: 9.1%; Sm TGR inh: -6.1%; Giardia FBPA inh: -21.3%

How did COc1ccc(C(=O)NC(=S)NCc2ccco2)cc1 do in these assays?
LmPK inhibitor: 5.9%; Tb PYK inh: -4.2%; RE007 growth inh: -21.3%; Sm TGR inh: 7.08µM*; Giardia FBPA inh: -11.6%

What do the screens show for `C=CCOC(=O)C(=O)/C=C/c1csc2ccccc12`?
LmPK inhibitor: 9.5%; Tb PYK inh: -5.9%; RE007 growth inh: 15.3%; Sm TGR inh: 28.2µM*; Giardia FBPA inh: -29.6%

Results for Cc1ccc(S(=O)(=O)Oc2ccccc2C=C2C(=O)NC(=O)NC2=O)cc1 ?
Tb PYK inh: inconclusive; RE007 growth inh: 9.5%

How did COc1ccc(NC(=S)Nc2cccc(Cl)c2Cl)cc1OC do in these assays?
LmPK inhibitor: -1.4%; Tb PYK inh: -2.9%; RE007 growth inh: -3.7%; Sm TGR inh: 28.2µM*; Giardia FBPA inh: -20.5%

What do the screens show for `CCc1ccccc1NC(=O)CN1C(=O)CCc2cc(S(=O)(=O)N3CCCCC3)ccc21`?
Tb PYK inh: -11.5%; Sm TGR inh: -0.9%

How did COc1cccc(C(Nc2ccccc2)c2ccc3ccc(C)nc3c2O)c1 (configuration not stated) do in these assays?
RE007 growth inh: -7.7%

Results for Cn1c(N)c(C(=O)COC(=O)c2ccc(C(F)(F)F)cc2)c(=O)n(C)c1=O ?
Tb PYK inh: 1.2%; RE007 growth inh: 26.8%

How did O=C(c1ccc(Cl)cc1)C(CN1CCCC1)c1ccccc1 (configuration not stated) do in these assays?
LmPK inhibitor: 0.0%; Tb PYK inh: -4.9%; RE007 growth inh: inconclusive; Sm TGR inh: 28.2µM*; Giardia FBPA inh: inconclusive

Results for CN1N=C(C(=O)N2CCCC(Nc3ccc(F)c(F)c3)C2)CCC1=O (configuration not stated) ?
LmPK inhibitor: -8.0%; Tb PYK inh: 1.0%; RE007 growth inh: 1.9%; Sm TGR inh: -16.6%

How did COc1cccc2sc(=NC(=O)c3ccc(S(=O)(=O)N4CCCCC4)cc3)n(C)c12 do in these assays?
Tb PYK inh: 3.7%; Sm TGR inh: -3.9%

Bioassay records deposited in PubChem BioAssay by National Center for Advancing Translational Sciences (NCATS).
